# Assay results published in PubChem BioAssay AID1053 (University of Pittsburgh Molecular Library Screening Center, 2008).
# “And” between values parts separate entries of the source, which are not always exact repeats. Identical values can stand only once. The source made the active and inactive calls. No rule for the calls is given here.
# Target: Serine/threonine-protein kinase PLK1 (Homo sapiens) (UniProt P53350)
# Assay: Plk1 polo box domain binding inhibitors, SAR follow-up, biochemical, fluorescence polarization, purchased analogs (AID 1053)
# Conditions: Plk1 PBD fluorescence polarization peptide binding; at 20 µM; active compounds read high
# Chain of Serine/threonine-protein kinase PLK1 (Homo sapiens) (P53350 whole entry, looked up, the tested form may be a part): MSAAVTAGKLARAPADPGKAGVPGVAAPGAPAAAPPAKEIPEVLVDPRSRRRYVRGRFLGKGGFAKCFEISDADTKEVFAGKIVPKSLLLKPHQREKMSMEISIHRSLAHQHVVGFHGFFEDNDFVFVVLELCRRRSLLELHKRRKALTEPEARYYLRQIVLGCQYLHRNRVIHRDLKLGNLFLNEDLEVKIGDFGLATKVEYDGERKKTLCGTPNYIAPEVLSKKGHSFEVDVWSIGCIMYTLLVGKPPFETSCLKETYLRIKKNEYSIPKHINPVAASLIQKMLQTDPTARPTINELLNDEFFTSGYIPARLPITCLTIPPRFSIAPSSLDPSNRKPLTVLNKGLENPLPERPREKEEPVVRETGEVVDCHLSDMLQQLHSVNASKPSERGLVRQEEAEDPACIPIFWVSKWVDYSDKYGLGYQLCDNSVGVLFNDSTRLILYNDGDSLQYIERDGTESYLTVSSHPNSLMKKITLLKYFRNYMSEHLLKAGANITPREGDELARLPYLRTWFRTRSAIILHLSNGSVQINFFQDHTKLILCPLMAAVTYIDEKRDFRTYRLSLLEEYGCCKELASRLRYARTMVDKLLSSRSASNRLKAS
row,SMILES,inhibition
1,Cc1ccc(-c2nc3c(=O)n(C)c(=O)nc-3n(C)n2)cc1,43.1% (inactive)
2,CCn1nc(-c2ccccc2Cl)nc2c(=O)n(C)c(=O)nc1-2,43.6% (inactive)
3,Cn1nc(-c2ccccc2)nc2c(=O)n(C)c(=O)nc1-2,31.4% (inactive)
4,CCN(CC)CCOC(=O)c1ccc(N=Cc2c(O)[nH]c(=O)[nH]c2=O)cc1,-148% (inactive) and -184% (inactive)
5,CCn1nc(-c2ccc([N+](=O)[O-])cc2)nc2c(=O)n(C)c(=O)nc1-2,60.6% (active)
6,CCn1nc(-c2ccccc2)nc2c(=O)n(C)c(=O)nc1-2,-2.54% (inactive)
7,CCCC(=O)c1c(O)[nH]c(=O)[nH]c1=O,-47.7% (inactive) and -64.6% (inactive)
8,O=C1NC(=O)C(=Cc2cccn2-c2ccc([N+](=O)[O-])cc2)C(=O)N1,-40.9% (inactive)
9,COc1cc(Br)cc(C=C2C(=O)NC(=O)NC2=O)c1O,-39.8% (inactive)
10,COc1cc(C=C2C(=O)NC(=O)NC2=O)cc(Cl)c1O,-40.9% (inactive)
11,O=C1NC(=O)C(=Cc2c3ccccc3cc3ccccc23)C(=O)N1,-41.5% (inactive)
12,Cn1c(O)c(C(=O)c2ccccc2Cl)c(=O)n(C)c1=O,-36.4% (inactive)
13,CCOC(=O)c1ccc(N=C(c2ccccc2)c2c(O)n(C)c(=O)n(C)c2=O)cc1,-58.1% (inactive)
